Measured values taken from PubChem BioAssay (EPA / NIEHS).
Records with an inconclusive call do not appear. Calls of active or inactive are those of the source. Rule for the calls, unless noted: active = hit-call score of the fitted dose curve at least 0.9, where 1 is the maximum; inconclusive = response in the unintended direction; inactive = score below 0.9.

Experiments:
[1] = read-out: Thyroid Hormone Responsive (THRSP), THRSP (gene 7069); experiment: LTEA_HepaRG_THRSP: Life Technologies and Expression Analysis (LTEA) Assay for Thyroid Hormone Responsive (THRSP) using HepaRG (AID 2283536; active = hit-call score of the fitted dose curve at least 0.9, where 1 is the maximum; inactive = score below 0.9); settings: mRNA level, 48 h; actives raise or lower the signal
In short: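 mRNA induction or loss relative to 0.5% DMSO vehicle was fitted bidirectionally across an eight-point curve whose highest exposure was 100 uM. Human HepaRG liver cells received chemicals in duplicate over 48 h before RNA extraction.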

[2] = read-out: Cellular tumor antigen p53 (Homo sapiens) (UniProt P04637); experiment: LTEA_HepaRG_TP53: Life Technologies and Expression Analysis (LTEA) Assay for Tumor Protein P53 (TP53) using HepaRG (AID 2283537; active = hit-call score of the fitted dose curve at least 0.9, where 1 is the maximum; inactive = score below 0.9); settings: mRNA level, 48 h; actives raise or lower the signal
In short: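 Differentiated HepaRG cells in serum-free induction medium exposed 48 h in duplicate to 8 half-log concentrations, top 100 uM, 0.5% DMSO. TP53 mRNA by TaqMan qRT-PCR (Fluidigm), normalized to ACTB, GAPDH, POLR2A; fitted bidirectionally versus DMSO.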

[3] = read-out: UDP glucuronosyltransferase (UGT1A1), UGT1A1 (gene 54658); experiment: LTEA_HepaRG_UGT1A1: Life Technologies and Expression Analysis (LTEA) Assay for UDP glucuronosyltransferase (UGT1A1) using HepaRG (AID 2283538; active = hit-call score of the fitted dose curve at least 0.9, where 1 is the maximum; inactive = score below 0.9); settings: mRNA level, 48 h; actives raise or lower the signal
In short: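 HepaRG cells, 0.5% DMSO vehicle, 48 h exposure in serum-free induction medium to 8-point half-log series topping at 100 uM, in duplicate. UGT1A1 mRNA by Fluidigm qRT-PCR, normalized to ACTB/GAPDH/POLR2A; bidirectional fit versus DMSO.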

[4] = read-out: UDP glucuronosyltransferase (UGT1A6), UGT1A6 (gene 54578); experiment: LTEA_HepaRG_UGT1A6: Life Technologies and Expression Analysis (LTEA) Assay for UDP glucuronosyltransferase (UGT1A6) using HepaRG (AID 2283539; active = hit-call score of the fitted dose curve at least 0.9, where 1 is the maximum; inactive = score below 0.9); settings: mRNA level, 48 h; actives raise or lower the signal
In short: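 Expression was quantified by TaqMan qRT-PCR on Fluidigm arrays with ACTB/GAPDH/POLR2A normalization and bidirectional fitting against 0.5% DMSO. HepaRG cells (~100,000/well) were treated in duplicate for 48 h at eight half-log concentrations up to 100 uM in serum-free induction medium.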

[5] = read-out: X-box binding protein 1 (XBP1), XBP1 (gene 7494); experiment: LTEA_HepaRG_XBP1: Life Technologies and Expression Analysis (LTEA) Assay for X-box binding protein 1 (XBP1) using HepaRG (AID 2283540; active = hit-call score of the fitted dose curve at least 0.9, where 1 is the maximum; inactive = score below 0.9); settings: mRNA level, 48 h; actives raise or lower the signal
In short: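 XBP1 transcript by qRT-PCR (housekeeping-normalized: ACTB, GAPDH, POLR2A) after 48 h chemical treatment of HepaRG cells, 8-point half-log series topping at 100 uM, vehicle 0.5% DMSO. Gain and loss of signal fitted relative to DMSO.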

[6] = LTEA_HepaRG_LDH_cytotoxicity: Cytotoxicity Assessment in the Life Technologies and Expression Analysis (LTEA) Assay (AID 2283563);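 for AC50: LDH activity released into spent culture medium as a marker of cell death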
In short: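 LDH release into culture medium read after 48 h chemical treatment of HepaRG cells. Duplicate wells, eight-point half-log series topping at 100 uM, 0.5% DMSO vehicle and baseline.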

[7] = molecular target: Cellular tumor antigen p53 (Homo sapiens) (UniProt P04637); experiment: TOX21_p53_BLA_p2_ratio: Tox21 HCT-116 p53 Agonism Beta-lactamase Assay, Ratio, Phase 2 (AID 2283592)
In short: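 Gain-of-signal p53 agonism was scored from the beta-lactamase FRET ratio (460/530 nm, 405 nm excitation) in HCT116 cells treated 16 h at 37C, 5% CO2, with DMSO serving as negative control and baseline.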

[8] = molecular target: Cellular tumor antigen p53 (Homo sapiens) (UniProt P04637); experiment: TOX21_p53_BLA_p3_ratio: Tox21 HCT-116 p53 Agonism Beta-lactamase Assay, Ratio, Phase 3 (AID 2283596)
In short: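 HCT116 p53-bla cells (4000/well) given compound in DMSO (217-fold dilution) after 5 h, incubated 16 h at 37C. CCF4-AM substrate 2 h at room temperature; 460/530 nm emission ratio, gain fitted against DMSO.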

[9] = Tanguay_ZF_120hpf_MORT_legacy: (Legacy) Oregon State University Tanguay Lab 120 Hour Post-fertilization zebrafish Assay for Mortality (AID 2283633)
In short: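 Static waterborne exposure from 6 to 120 hpf at 28C of single dechorionated wild-type (5D) embryos per well, 0.64% DMSO final. Death recorded present/absent by brightfield at 24 and 120 hpf.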

[10] = Tanguay_ZF_120hpf_YSE_legacy: (Legacy) Oregon State University Tanguay Lab 120 Hour Post-fertilization zebrafish Assay for Yolk Sac Edema (AID 2283634);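 for AC50: actives raise the incidence of yolk sac edema above the DMSO baseline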
In short: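 Presence or absence of yolk sac edema was recorded at 120 hpf in surviving larvae. These were wild-type Tropical 5D embryos, chorion removed at 4 hpf, held in static exposure at 28C from 6 hpf with 0.64% DMSO vehicle.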

[11] = Tanguay_ZF_120hpf_AXIS_legacy: (Legacy) Oregon State University Tanguay Lab 120 Hour Post-fertilization zebrafish Assay for Body Axis Malformation (AID 2283635);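 for AC50: potency for an increased fraction of larvae scored with body axis malformation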
In short: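 Binary scoring of axis defects at 120 hpf under brightfield, fitted positive versus DMSO. Tropical 5D embryos, chorion removed by pronase at 4 hpf, were singly exposed in sealed, dark plates at 28C from 6 hpf; DMSO 0.64% final.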

[12] = Tanguay_ZF_120hpf_EYE_legacy: (Legacy) Oregon State University Tanguay Lab 120 Hour Post-fertilization zebrafish Assay for Eye Malformation (AID 2283636)
In short: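 Read-out is binary presence or absence of eye malformation, scored by brightfield microscopy at 120 hpf. Single larvae were exposed from 6 hpf in embryo medium containing 0.64% DMSO, with DMSO as baseline.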

[13] = Tanguay_ZF_120hpf_SNOU_legacy: (Legacy) Oregon State University Tanguay Lab 120 Hour Post-fertilization zebrafish Assay for Snout Malformation (AID 2283637)
In short: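 Snout malformation read as a yes/no call on brightfield images of 120 hpf larvae (Tropical 5D strain). Static exposure began at 6 hpf on dechorionated embryos in 0.64% DMSO, with gain of signal analysed versus DMSO controls.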

[14] = TOX21_p53_BLA_p3_viability: Viability Assessment in the Tox21 HCT-116 p53 Agonism Beta-lactamase Assay, Phase 3 (AID 2283593);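 note: cells exposed to compound for 16 h before reading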
In short: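 Cellular ATP was quantified by CellTiter-Glo luminescence, read after 30 min at room temperature. Beforehand, HCT116 cells (4000/well) received compound 5 h post-seeding, 217-fold diluted from DMSO, then incubated 16 h at 37C.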

[15] = TOX21_p53_BLA_p4_viability: Viability Assessment in the Tox21 HCT-116 p53 Agonism Beta-lactamase Assay, Phase 4 (AID 2283597);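 note: hits lower the luminescence signal meaning cytotoxicity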
In short: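 Following a 16 h exposure at 37C, the treated HCT116 wells were first read for the FRET ratio. They were then lysed with CellTiter-Glo, and ATP luminescence was recorded after 30 min at room temperature.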

[16] = molecular target: Cellular tumor antigen p53 (Homo sapiens) (UniProt P04637); experiment: TOX21_p53_BLA_p5_ratio: Tox21 HCT-116 p53 Agonism Beta-lactamase Assay, Ratio, Phase 5 (AID 2283599)
In short: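 Beta-lactamase reporter ratio (blue 460 nm over green 530 nm, 405 nm excitation) after 2 h CCF4-AM loading, in HCT-116 cells exposed 16 h at 37 C to compounds pinned at 217-fold dilution. Increases relative to DMSO baseline scored.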

[17] = molecular target: Cellular tumor antigen p53 (Homo sapiens) (UniProt P04637); experiment: TOX21_p53_BLA_p4_ratio: Tox21 HCT-116 p53 Agonism Beta-lactamase Assay, Ratio, Phase 4 (AID 2283601)
In short: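 Signal is the blue/green (460nm/530nm) ratio of cleaved versus uncleaved CCF4-AM substrate, read after 2 h substrate loading. Cells were HCT116 carrying the p53-responsive beta-lactamase reporter, dosed 16 h at 37C, 5% CO2; CellTiter-Glo measured in parallel.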

[18] = TOX21_p53_BLA_p2_viability: Viability Assessment in the Tox21 HCT-116 p53 Agonism Beta-lactamase Assay, Phase 2 (AID 2283591);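 note: compound exposure lasted 16 h at 37 °C; actives lower the ATP signal meaning cytotoxicity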
In short: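 Cytotoxicity readout: CellTiter-Glo ATP luminescence, 30 min at room temperature, after the beta-lactamase read. Cells were HCT116 exposed 16 h at 37C to compounds pin-transferred at 217-fold dilution from DMSO stocks.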

[19] = TOX21_p53_BLA_p5_viability: Viability Assessment in the Tox21 HCT-116 p53 Agonism Beta-lactamase Assay, Phase 5 (AID 2283600)
In short: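 After the 460/530 nm beta-lactamase measurement, the wells received an ATP-detection luciferase reagent; signal was read 30 min later at RT. Compound treatment lasted 16 h on cells pre-incubated 5 h post-seeding.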

Measured: AC50

Sequence of Cellular tumor antigen p53 (Homo sapiens) (P04637 whole entry, looked up): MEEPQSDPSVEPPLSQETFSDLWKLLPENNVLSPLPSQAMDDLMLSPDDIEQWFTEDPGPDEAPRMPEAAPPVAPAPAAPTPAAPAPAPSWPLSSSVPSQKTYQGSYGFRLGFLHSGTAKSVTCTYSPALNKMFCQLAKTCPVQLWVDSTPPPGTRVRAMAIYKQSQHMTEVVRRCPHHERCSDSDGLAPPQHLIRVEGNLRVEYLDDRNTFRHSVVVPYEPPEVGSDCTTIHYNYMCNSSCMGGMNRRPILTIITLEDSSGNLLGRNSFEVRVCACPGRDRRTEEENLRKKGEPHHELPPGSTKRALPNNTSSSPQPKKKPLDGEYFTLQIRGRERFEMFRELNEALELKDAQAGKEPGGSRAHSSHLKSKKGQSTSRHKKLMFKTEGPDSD

OCCCl
inactive: [1] | [2] | [3] | [4] | [5] | [6] | [7] | [8] | [9] | [10] | [11] | [12] | [13]

N#CC(Br)Br
inactive: [1] | [3] | [4] | [5] | [6] | [9] | [11] | [13]

CCCCC(CC)COC(=O)c1ccc(C(=O)OCC(CC)CCCC)c(C(=O)OCC(CC)CCCC)c1 (stereo not given)
inactive: [1] | [2] | [3] | [4] | [5] | [6] | [7] | [14] | [8] | [15] | [16] | [17] | [9] | [10] | [11] | [12] | [13]

O=C(Oc1ccc(Br)cc1)N1CCN2CCC1CC2
active: [1] 34.8 µM | [11] 38.3 µM
inactive: [2] | [3] | [4] | [5] | [18] | [14] | [15] | [19] | [17] | [9] | [10] | [12] | [13]

O=C(Nc1ccccc1)c1ccccc1I
active: [1] 27.1 µM | [3] 13.1 µM | [5] 13.2 µM | [6] 40.5 µM | [10] 51.3 µM | [12] 10.5 µM | [13] 12.1 µM
inactive: [4] | [9]

CCOC(=O)[C@]1(c2ccccc2)Oc2ccccc2[C@@H]1N
active: [1] 3.18 µM | [3] 83.1 µM | [4] 80 µM | [6] 77.6 µM
inactive: [5] | [9] | [10] | [11] | [12] | [13]

CCNS(=O)(=O)C(F)(F)C(F)(F)C(F)(F)C(F)(F)C(F)(F)C(F)(F)C(F)(F)C(F)(F)F
inactive: [3] | [4] | [6] | [9]
active: [1] 48.2 µM | [5] 48.2 µM | [10] 43 µM | [11] 55.9 µM | [12] 53.6 µM | [13] 54.9 µM

c1ccc(C2CO2)cc1 (stereo not given)
inactive: [1] | [2] | [3] | [4] | [5] | [6] | [18] | [8] | [16] | [19] | [17] | [9] | [10] | [11] | [12] | [13]

O=Cc1ccco1
inactive: [1] | [2] | [3] | [4] | [5] | [18] | [7] | [14] | [8] | [15] | [16] | [17] | [9] | [10] | [11] | [12] | [13]
